# Data reported in PubChem BioAssay AID1347141 (National Center for Advancing Translational Sciences (NCATS), 2019).
# Some of the results follow. Results filed as inconclusive are left out. Activity calls are given as the source filed them. Calls follow the shape of the dose curve; as a rule, active = well fitted inhibition curve with a large enough effect; inconclusive = small, poorly fitted or top-dose-only effect; inactive = flat fitted curve, though single readings scatter.
# Assay: qHTS of pediatric cancer cell lines to identify multiple opportunities for drug repurposing: Orthogonal 3D viability screen for RD cells
# Settings: RD rhabdomyosarcoma 3D spheroid viability, PI/Hoechst imaging, 72 h; series mostly up to 30.7 µM
# From the text: Drug repurposing or repositioning has been offered as a strategy for drug development in oncology programs. This approach has special potential for childhood cancers and other rare or orphan diseases, where the expected return on new drug development has been a disincentive to pharmaceuticals. […] In this project we exploit the poly-pharmacology of drugs to discover new indications via phenotypic screening of a panel of 19 well-characterized cell lines derived from solid tumors seen in children and adolescents. The goal is to identify approved drugs with previously unrecognized anticancer properties that has the potential to reveal new mechanisms and biological processes involved in carcinogenesis or drug resistance. We employed a titration-based paradigm (quantitative high-throughput screening or qHTS), where all compounds were tested at multiple concentrations for their effect on cell viability. Concentration-response curves (CRCs) were derived directly from the primary screen, and both potency and efficacy values were used to identify compounds with robust bioactivity profiles. […] These two assays will be used to validate active compounds and assess the correlation of compound's potency in 2D vs 3D cultures on selected cell lines. Assay Submitter: Nathalia J. Martinez, National Center for Advancing Translational Sciences, National Institutes of Health, Rockville, MD, USA; email: natalia.martinez@nih.gov Shen, M et al. Quantitative high-throughput phenotypic screening of pediatric cancer cell lines identifies multiple opportunities for drug repurposing. Oncotarget 2017 Dec 19;9(4):4758-4772. PMID 29435139.
# The cells were obtained from University of North Carolina (UNC), Pediatric Preclinical Testing Program (PPT), and Coriell Institute (CI). qHTS viability in 3D culture: Cells were assayed in phenol red-free growth media at a density of 1,000 cells/well, with the exception of Daoy, and SH-N-SH which were assayed at 1,500 cells/ well. Thirty muL of cells were dispensed into 384-well, ULA, round bottom plates (Corning) using a Multidrop dispenser. Plates were spun down at 1,000 rpm for 1 min and incubated at 37 degrees C, 5% CO2, under a humidified atmosphere for either 24 (Daoy) or 48 hours (all other cell lines) to allow spheroid formation. Ninety-two nanoliter of compounds and controls (neutral control DMSO or positive control bortezomib at final concentrations of 0.5 µM) were subsequently transferred via GNF Pintool. Plates were sealed using a breathable seal (Diversified Biotech, Dedham, MA) and incubated for 72 hours at 37 degrees C. Spheroid viability was first determined by high-content imaging using Hoechst 33342 and Propidium Iodide (PI, ThermoFisher Scientific), followed by addition of CellTiter-Glo 3D (Promega). Specifically, 3 µL/well of PBS containing a 1:500 dilution of both dyes was dispensed using Multidrop. Dyes were incubated for 1 hour before imaging using the Celigo Image Cytometer. Then, 20 µl of CellTiter-Glo 3D were added per well. Plates were incubated for 30 min at RT on a VWR microplate shaker (300 rpm) and analyzed for luminescence intensity using a ViewLux High-throughput CCD imager equipped with clear filters. Image analysis was done using the Celigo Tumorsphere 1+2+3 application software as previously described. […] The data were exported to Excel, and the average fluorescent intensities were used to calculate the ratio of PI over Hoechst, which was used to quantify viability. […]
row,SMILES,Potency
1,CC[C@H]1CN2CCc3cc(OC)c(OC)cc3[C@@H]2C[C@@H]1C[C@H]1NCCc2cc(OC)c(OC)cc21,2040 nM (active)
2,CC1(C)O[C@@H]2C[C@@H]3[C@H]4C[C@@H](F)C5=CC(=O)C=C[C@]5(C)[C@@]4(F)[C@@H](O)C[C@]3(C)[C@]2(C(=O)CO)O1,10200 nM (active)
3,CC(NCc1ccc2c(c1)nc(NC(=O)c1ccc(-c3cn[nH]c3)s1)n2CC(C)(C)O)C(C)(C)C (stereo not given),810 nM (active)
4,C=C1C(=CC=C2CCC[C@]3(C)[C@@H]([C@H](C)C=C[C@H](C)C(C)C)CC[C@@H]23)C[C@@H](O)C[C@@H]1O,inactive
5,CC[C@]1(O)C[C@@H]2CN(CCc3c([nH]c4ccccc34)[C@@](C(=O)OC)(c3cc4c(cc3OC)N(C)[C@H]3[C@@](O)(C(=O)OC)[C@H](OC(C)=O)[C@]5(CC)C=CCN6CC[C@]43[C@@H]65)C2)C1,45.6 nM (active)
